In PubChem BioAssay (Tox21):
Values joined by “and” are separate entries in the source; they are usually repeats but may differ in a detail not shown here. Equal entries are not always repeated. Results filed as inconclusive are left out. Where a call stands in place of a potency, no number is given. Active and inactive are the calls of the source. The call rests on the fitted dose curve; in most records, active means well fitted cell-killing curve with a large enough effect in the repeat runs; inconclusive means weak or mixed curves, or effect the other way; inactive means flat fitted curve, though single readings scatter.

Assay: qHTS RealTime-Glo MT Cell Viability Assay in HEK293 cells - 8 hour (AID 1224887); further: nearly all actives have a fitted effect of over 50% in size; on activity change, negative = cytotoxicity: top concentration of the series differs between compounds
Conditions: RealTime-Glo luminescence; series mostly up to 76.8 µM
Source text: U.S. Tox21 Program National Center for Advancing Translational Sciences [NCATS] NIH Chemical Genomics Center [NCGC] U.S. Environmental Protection Agency [EPA] National Institutes of Environmental Health Sciences [NIEHS] National Toxicology Program [NTP] U.S. Food and Drug Administration [FDA] Tox21 Assay Overview: Measure of cell viability is critical in the cell-base assay. Analysis of cell viability is necessary for the characterization of cell responses to cytotoxic drugs and environmental stress. A RealTime-Glo MT Cell Viability Assay to monitor cell viability in real time of continues cell culture during 40 hours of compound treatment was used to screen Tox21 10K library compounds in Hek293 cells. The RealTime-Glo MT Cell Viability Assay is a nonlytic, homogeneous, bioluminescent method to measure cell viability in real time using a simple, plate-based method. The assay involves adding NanoLuc luciferase and a cell-permeant prosubstrate to cells in culture. Viable cells reduce the proprietary prosubstrate to generate a substrate for NanoLuc luciferase. This substrate diffuses from cells into the surrounding culture medium, where it is rapidly used by the NanoLuc Enzyme to produce a luminescent signal. The signal correlates with the number of viable cells, making the assay well suited for cytotoxicity studies.
Tox21 Assay Protocol Summary: The mixture of Hek293 cell suspension and reagents were dispensed at 600cells/6 ul/well in 1536-well tissue culture treated black solid bottom plates using a Multidrop dispenser. After the assay plates were incubated at a 37 C/5% CO2 incubator for 5 hours, 23 nL of compounds dissolved in DMSO, positive and negative controls was transferred to the assay plate by a pintool work station. The plates were incubated at 37 C for 40 hours. The luminescence intensity were measured at 0h, 8h, 16h, 24h, 32h and 40h time points using ViewLux plate reader during compound treatment.
Potency means the concentration at half of the fitted maximal effect.

Compound	Potency	activity change, negative = cytotoxicity
CC(NC(CCc1ccccc1)C(=O)O)C(=O)N1C(=O)N(C)CC1C(=O)O (stereo not given)	inactive	–
Cc1ccc(Cl)cc1Cl	inactive	–
Brc1c(NC2=NCCN2)ccc2nccnc12	inactive	–
O=c1cc(-c2ccccc2)oc2ccccc12	17.4 µM (active) and 17.3 µM (active)	–
C1OCOCO1	inactive	–
C=C[Si](OC(=C)C)(OC(=C)C)OC(=C)C	inactive	–
C[C@H]1C[C@@H](O)CC(C)(C)C1	inactive	–
Cc1sccc1Br	inactive	–
c1ccc([C@H]2CN3CCSC3=N2)cc1	inactive	–
O=C(O)CN(CCOCCOCCN(CC(=O)O)CC(=O)O)CC(=O)O	–	1.96% [at 0.29 µM] (inactive)
CO[C@]12C[C@@H](COC(=O)c3cncc(Br)c3)CN(C)[C@@H]1Cc1cn(C)c3cccc2c13	21.3 µM (active)	–
CCCCC(CC)COC(=O)c1ccccc1O (stereo not given)	inactive	–
CC1(C)C(O)C(C)(C)C1O (stereo not given)	inactive	–
FC1(F)C(F)(F)C(F)(F)C2(F)C(F)(F)C(F)(F)C(F)(F)C(F)(F)C2(F)C1(F)F (stereo not given)	inactive	–
NC(=O)c1cn(Cc2c(F)cccc2F)nn1	inactive	–
Cc1c(O)cccc1O	inactive	–
N[C@H](C(=O)O)c1ccc(O)cc1	–	4.01% [at 15.8 µM] (inactive)
O=C1OC(=O)C2CCCCC12 (stereo not given)	inactive	–
O=C(O)CCCc1ccccc1	inactive	–
CC(=O)N(CC(O)CO)c1c(I)c(C(=O)NCCO)c(I)c(C(=O)NCC(O)CO)c1I (stereo not given)	inactive	–

Compound	Potency	activity change, negative = cytotoxicity
CC(C)c1cc2c(cc1S(=O)(=O)O)[C@@]1(C)CCC[C@@](C)(C(=O)O)[C@@H]1CC2	inactive	–
Nc1c2c(nc3ccccc13)CCCC2O (stereo not given)	inactive	–
CN1C(=O)N(C)C(O)C1O (stereo not given)	inactive	–
CCC(C)C1CCCCC1=O (stereo not given)	inactive	–
CC1=CC(C)C(C=O)CC1 (stereo not given)	inactive	–
CCOC(=O)CC(C)=O	inactive	–
C=C1CC[C@H]2C[C@@H]1C2(C)C	inactive	–
Cc1cc2c(cc1S(N)(=O)=O)S(=O)(=O)CCC2	inactive	–
CCOC(C)(C)C	inactive	–
CCc1cccc2c(CCO)c[nH]c12	inactive	–
CCCN1CCCC[C@H]1C(=O)Nc1c(C)cccc1C	inactive	–
CC(=O)OCC(=O)[C@@]1(O)CCC2C3CCC4=CC(=O)CC[C@]4(C)C3[C@@H](O)C[C@@]21C (stereo not given in full)	inactive	–
NCCCNCCSP(=O)(O)O	–	2.94% [at 6.97 µM] (inactive)
CC(C)(c1ccc(O)cc1)c1ccc(O)cc1	inactive	–
COCCCOCCCOC	inactive	–
NS(=O)(=O)c1cc(C(=O)NN2C[C@H]3[C@H]4CCC(C4)[C@H]3C2)ccc1Cl	inactive	–
Cc1ccc(C#N)cc1	inactive	–
N=C(N)c1ccc(OCCCOc2ccc(C(=N)N)cc2)cc1	inactive	–
CCCCOCCOCCOCCCC	inactive	–
N[C@H]1CN(c2c(F)cc3c(=O)c(C(=O)O)cn(C4C[C@H]4F)c3c2Cl)CC12CC2 (stereo not given in full)	inactive	–
